Reference: PubChem BioAssay (EPA / NIEHS)
Where “and” joins values, the source holds several entries; their conditions need not be identical. Equal entries are not always repeated. Some structures have more than one record in an assay (separate samples or runs), and their calls can disagree. Calls of active or inactive are those of the source. Rule for the calls: active = hit-call score of the fitted dose curve at least 0.9, where 1 is the maximum; inactive = score below 0.9.

Experiments:
[1] = APR_HepG2_CellCycleArrest_24hr: Apredica 24-hour HepG2 Assay for Cell Cycle Arrest (AID 2282905); details: imaging, actives raise or lower the signal;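 note: cell cycle arrest scored as ratio of 2N to 4N nuclear DNA content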
Summary of the method: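 Cell cycle arrest is scored from nuclear DNA content measured by high-content imaging of Hoechst 33342-stained HepG2 cells following 24-hour treatment at ten concentrations up to 200 uM, with DMSO as baseline.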

[2] = APR_HepG2_NuclearSize_24hr: Apredica 24-hour HepG2 Assay for Nuclear Size (AID 2282907); details: high-content imaging, actives raise or lower the signal
Summary of the method: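 Compounds in DMSO (final 0.5%) were added to human HepG2 hepatoma cells at ten concentrations up to 200 uM for 24 hr. Fixed nuclei were stained with Hoechst 33342, and nuclear diameter was quantified from automated images.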

[3] = APR_HepG2_CellLoss_24hr: Apredica 24-hour HepG2 Assay for Cell Loss (AID 2282908); details: high-content imaging;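 for AC50: fit in both directions so a hit may be cell loss or gain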
Summary of the method: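 Cell number is quantified by fluorescence imaging of Hoechst 33342-stained nuclei following dosing at 0.39–200 uM in 0.5% DMSO. Curves are fitted in both directions from the DMSO baseline.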

[4] = APR_HepG2_MicrotubuleCSK_24hr: Apredica 24-hour HepG2 Assay for Microtubule CSK Stabilty (AID 2282909); details: HepG2 microtubule cytoskeleton imaging, actives raise or lower the signal
Summary of the method: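 Steps: dose HepG2 for 24 h (0.39–200 uM, 0.5% DMSO); fix 30 min in 3.7% formaldehyde at room temperature; permeabilize; stain alpha-tubulin 60 min; image microtubule cytoskeleton at 20x. Signal change fitted in both directions relative to DMSO.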

[5] = APR_HepG2_MitoticArrest_24hr: Apredica 24-hour HepG2 Assay for Mitotic Arrest (AID 2282910); details: high-content imaging, actives raise or lower the signal
Summary of the method: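 HepG2 cells, 24 h exposure at 0.39-200 uM (10 concentrations, duplicate, 0.5% DMSO). Fixed, stained for phospho-histone H3 with Hoechst; imaged by high-content microscopy, bidirectional fit versus DMSO.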

[6] = APR_HepG2_MitoMembPot_24hr: Apredica 24-hour HepG2 Assay for Mitochondrial Membrane Potential (AID 2282911); details: imaging, actives raise or lower the signal
Summary of the method: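 HepG2, 24 hr dosing, 10 concentrations 0.39–200 uM, 0.5% DMSO final. Live-cell MitoTracker Red CMXRos 250 nM 30 min, then 3.7% formaldehyde fix. HCS fluorescence imaging, 20x; bidirectional fit vs DMSO baseline.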

[7] = APR_HepG2_MitoMass_24hr: Apredica 24-hour HepG2 Assay for Mitochondrial Mass (AID 2282912); details: high-content imaging, actives raise or lower the signal
Summary of the method: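 The liver line HepG2 was dosed in duplicate across a 0.39–200 uM series, with final DMSO held at 0.5% v/v, and harvested at 24 hr. High-content imaging measured mitochondrial dye staining.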

[8] = APR_HepG2_p53Act_24hr: Apredica 24-hour HepG2 Assay for p53 Activation (AID 2282913); details: high-content imaging, actives raise or lower the signal;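 note: p53 protein immunofluorescence averaged per cell in HepG2 with Hoechst nuclei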
Summary of the method: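 Read-out: Cy5 immunofluorescence for p53 in fixed, permeabilized HepG2, imaged by HCS with Hoechst-defined nuclei. Dosing was 24 hr at 0.39–200 uM in 0.5% DMSO. Curves were fitted bidirectionally relative to DMSO.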

[9] = APR_HepG2_CellCycleArrest_72hr: Apredica 72-hour HepG2 Assay for Cell Cycle Arrest (AID 2282914); details: high-content imaging, actives raise or lower the signal
Summary of the method: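 HepG2, 72 hr exposure, 10-point 0.39–200 uM, duplicate, 0.5% DMSO final. Fix 3.7% formaldehyde 30 min RT, Triton X-100 0.5%, Hoechst 33342 2 ug/mL. ArrayScan 20x, six fields/well; DNA content per nucleus; bidirectional fit vs DMSO.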

[10] = APR_HepG2_StressKinase_1hr: Apredica 1-hour HepG2 Assay for Stress Kinase (AID 2282906); details: HepG2 stress kinase (phospho-c-Jun) imaging, actives raise or lower the signal
Summary of the method: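 HepG2 cells dosed 0.39-200 uM (0.5% DMSO) for 1 h, then formaldehyde-fixed. Stress kinase read by phospho-c-Jun immunofluorescence using high-content imaging; bidirectional fit vs DMSO.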

Measured: AC50

COP(=S)(OC)Oc1ccc([N+](=O)[O-])cc1
not listed: [10]
inactive: all other assays above

O=C(O)COc1ccc(Cl)cc1Cl
inactive: all assays above

Oc1cc(Cl)ccc1Oc1ccc(Cl)cc1Cl
inactive: [1] | [10] | [2] | [4] | [5] | [6] | [7] | [8] | [9]
active: [1] 9.18 µM and 20.4 µM | [2] 63.9 µM | [3] 90.7 µM and 70.9 µM and 12.8 µM | [4] 98.5 µM and 33.3 µM | [5] 61.6 µM and 63.6 µM | [6] 97.9 µM and 4.39 µM | [7] 177 µM and 59 µM | [8] 28.4 µM | [9] 18.9 µM and 11.6 µM

COC(=O)c1ccccc1S(=O)(=O)NC(=O)Nc1nc(C)nc(OC)n1
not listed: [10]
inactive: all other assays above

O=S(=O)(O)C(F)(F)C(F)(F)C(F)(F)C(F)(F)C(F)(F)C(F)(F)C(F)(F)C(F)(F)F
active: [2] 63.8 µM | [3] 122 µM [middle of 5 runs] | [4] 113 µM | [5] 106 µM [middle of 5 runs] | [7] 116 µM [middle of 4 runs] | [8] 111 µM [middle of 4 runs]
inactive: [1] | [2] | [4] | [6] | [7] | [8] | [9]

CC1(C)C(C=C(Cl)Cl)C1C(=O)OC(C#N)c1ccc(F)c(Oc2ccccc2)c1 (stereo not drawn)
not listed: [10]
inactive: all other assays above

O=C1c2ccccc2C(=O)N1SC(Cl)(Cl)Cl
not listed: [10]
inactive: all other assays above

O=[N+]([O-])c1c(Cl)c(Cl)c(Cl)c(Cl)c1Cl
active: [9] 81.9 µM
not listed: [10]
inactive: all other assays above

CNC(=O)Oc1ccccc1OC(C)C
inactive: all assays above

CCc1ccc(C(=O)NN(C(=O)c2cc(C)cc(C)c2)C(C)(C)C)cc1
inactive: all assays above

COc1cc(OC)nc(NC(=O)NS(=O)(=O)c2cc(NC=O)ccc2C(=O)N(C)C)n1
not listed: [10]
inactive: all other assays above

CCC(C)(C)C(=O)OC1=C(c2ccc(Cl)cc2Cl)C(=O)OC12CCCCC2
active: [1] 60.2 µM | [3] 137 µM | [4] 100 µM
inactive: all other assays above

O=C(O)C(F)(F)C(F)(F)C(F)(F)C(F)(F)C(F)(F)C(F)(F)C(F)(F)F
inactive: all assays above

O=C(O)CCCOc1ccc(Cl)cc1Cl
not listed: [10]
inactive: all other assays above

COP(=S)(OC)Oc1ccc(SC)c(C)c1
active: [9] 54.3 µM
inactive: all other assays above

CC(C)(C)C(O)C(Oc1ccc(Cl)cc1)n1cncn1 (stereo not drawn)
inactive: [1] | [10] | [2] | [3] | [4] | [5] | [6] | [7] | [8] | [9]
active: [1] 97.1 µM and 78.4 µM | [9] 105 µM and 88.3 µM and 39.4 µM

COC(=O)c1ccccc1CS(=O)(=O)NC(=O)Nc1nc(OC)cc(OC)n1
not listed: [10]
inactive: all other assays above

CNC(=O)Oc1cccc(N=CN(C)C)c1
active: [3] 78.6 µM | [9] 64.1 µM
inactive: all other assays above

COP(=O)(OC)OC=C(Cl)Cl
active: [1] 99.1 µM | [3] 58.9 µM
not listed: [8]
inactive: all other assays above

Oc1ccc(Cl)cc1Cc1ccccc1
active: [1] 102 µM [middle of 4 runs] | [3] 77.3 µM [middle of 6 runs] | [4] 34.7 µM and 79.9 µM and 97.3 µM | [5] 43.1 µM and 76.7 µM and 54 µM | [7] 47.2 µM and 157 µM and 159 µM | [8] 80.5 µM and 50.5 µM | [9] 86.3 µM [middle of 4 runs]
inactive: [1] | [2] | [3] | [4] | [5] | [6] | [7] | [8] | [9]

C[C@H]1[C@H](c2ccc(Cl)cc2)SC(=O)N1C(=O)NC1CCCCC1
not listed: [10]
inactive: all other assays above

CN1CSC(=S)N(C)C1
active: [10] 40.9 µM | [3] 16.8 µM | [5] 27 µM | [9] 6.04 µM
inactive: all other assays above

COc1nn(CSP(=S)(OC)OC)c(=O)s1
not listed: [10]
inactive: all other assays above

CCCN(CCOc1c(Cl)cc(Cl)cc1Cl)C(=O)n1ccnc1
active: [1] 101 µM | [3] 103 µM
not listed: [10]
inactive: all other assays above

O=C(Nc1ccccc1)Nc1cnns1
active: [4] 68.9 µM
inactive: all other assays above

CC1(c2ccc(Oc3ccccc3)cc2)OC(=O)N(Nc2ccccc2)C1=O (stereo not drawn)
active: [3] 120 µM | [4] 88.5 µM | [5] 98.3 µM | [6] 6.77 µM
inactive: all other assays above

OCCOc1ccccc1
not listed: [10]
inactive: all other assays above

CC(C)N(C(=O)COc1nnc(C(F)(F)F)s1)c1ccc(F)cc1
active: [3] 115 µM | [4] 99.5 µM
not listed: [10]
inactive: all other assays above

CCOCN(C(=O)CCl)c1c(C)cccc1CC
active: [1] 30.6 µM | [2] 33.4 µM | [3] 30.5 µM | [4] 99.6 µM | [5] 17.9 µM | [6] 50.7 µM | [7] 65.1 µM | [8] 31.9 µM | [9] 29.4 µM

O=[N+]([O-])/N=C1\NCCN1Cc1ccc(Cl)nc1
not listed: [8] | [10]
inactive: all other assays above

N#CN
not listed: [8] | [10]
inactive: all other assays above

CCCN(CCC)c1c([N+](=O)[O-])cc(C(F)(F)F)cc1[N+](=O)[O-]
active: [6] 118 µM
not listed: [8] | [10]
inactive: all other assays above

[2H]C1([2H])[n+]2ccccc2-c2cccc[n+]2C1([2H])[2H]
active: [9] 75.1 µM
not listed: [10]
inactive: all other assays above

O=C(NC(=O)c1c(F)cccc1F)Nc1ccc(OC(F)(F)C(F)OC(F)(F)F)c(Cl)c1 (stereo not drawn)
not listed: [8] | [10]
inactive: all other assays above

CCC(C)Nc1c([N+](=O)[O-])cc(C(C)(C)C)cc1[N+](=O)[O-] (stereo not drawn)
active: [1] 89 µM | [3] 45.8 µM | [4] 27.4 µM | [6] 100 µM | [9] 83.7 µM
inactive: [2] | [5] | [7]
